Test results: PubChem BioAssay (NCI)
About 83,000 compounds went through this panel and 20% of them were active in at least one assay; those are over-represented in the sample as a whole.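 Cell lines were cultured in 96-well plates, exposed to a single compound concentration, and assessed for percent growth 48 hours later.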 Unmarked numbers belong to inactive results. The source made the active and inactive calls. How the source made its calls: active means growth percent below 10; inactive means the rest.

System: CCRF-CEM leukemia
Assay: NCI-60 one-dose screen, 48 h (100 = growth as untreated, 0 = no growth, -100 = all killed)
Conditions: 10 µM unless noted

Q: `O=c1nc2sc3nc4ccccc4cc3cc-2s1` was tested. Which growth did it give?
A: 127%

Q: Which growth does the source give for `O=c1c(-c2nc3ccccc3[nH]2)cc2ccccc2n1Cc1cn(Cc2ccc(N3CCOCC3)cc2)nn1` here?
A: 110%

Q: `COC(=O)/C(CCC=C(C)C)=C1\[C@@H](OC(C)=O)C[C@@]2(C)[C@H]1CC(=O)[C@H]1[C@@]3(C)CC[C@H](NCc4ccccc4)[C@@H](C)[C@@H]3CC[C@@]12C` was tested. Which growth did it give?
A: 76.4%

Q: For `S=C1CCCC(=S)N1`, which growth is on record?
A: 105%

Q: For `CCCCC1COc2cccc3c2N1C=C/C3=C\C(=O)N(C)c1ccccc1` (stereo not drawn), which growth is on record?
A: 47.6%

Q: Which growth does the source give for `O=C(Nc1ccc(N2CCNCC2)cc1)c1[nH]ncc1Nc1cc(Oc2ccccc2)ncn1` here?
A: -27.5% (active)

Q: `COc1cc(C2CC(c3ccc(Nc4nc(NCCO)nc(N5CCOCC5)n4)cc3)=NN2c2cc(Cl)cc(Cl)c2)cc(OC)c1OC` (stereo not drawn) was tested. Which growth did it give?
A: 48%

Q: How did the growth turn out when `Cc1ccc2sc3c(NCCCNCCO)nc4ccccc4c3c(=O)c2c1` was run?
A: 10.8%

Q: Which growth does the source give for `Nc1nc(N)c2c(n1)NC1(C=C(O)c3ccccc31)C1=C(N2)c2ccccc2C1=O` (stereo not drawn) here?
A: 97.3%

Q: Which growth does the source give for `O=C(c1nc2ccccc2[nH]1)C1[C@@H](c2cccc(O)c2)C2CC3CCCCC3N2[C@@]12C(=O)Nc1cc(Cl)ccc12` (stereo partly drawn) here?
A: 15%

Q: For `Clc1ccc(COc2ccc(Nc3ncnc4onc(-c5ccccc5)c34)cc2)cc1`, which growth is on record?
A: 73.2%

Q: With `CC1(O)COCCCCOc2c(CN)cccc2NC(=O)c2nc(cnc2N)-c2ccc(cc2)S(=O)(=O)C(C)(C)C1` (stereo not drawn) as the compound, how does the growth read?
A: 5.36% (active)

Q: Which growth does the source give for `O=c1c2cc(F)ccc2sc2c(NCCN3CCCC3)nc3ccccc3c12` here?
A: 33.5%

Q: `COc1ccc(-c2nocc2-c2cccs2)cc1` was tested. Which growth did it give?
A: 105%

Q: `Cn1c2c(c(=O)[nH]c1=O)NC1=C(C(=O)c3ccccc31)C1(C=C(O)c3ccccc31)N2` (stereo not drawn) was tested. Which growth did it give?
A: 107%

Q: `Cc1c(-c2noc(-c3ccc([N+](=O)[O-])cc3)n2)no[n+]1[O-]` was tested. Which growth did it give?
A: 101%

Q: `O=C(Nc1ccc(N2CCNCC2)cc1)c1[nH]ncc1Nc1ncnc2sc3c(c12)CCC3` was tested. Which growth did it give?
A: -32.1% (active)

Q: Which growth does the source give for `COC(=O)/C(CCC=C(C)C)=C1\[C@@H](OC(C)=O)C[C@@]2(C)[C@H]1CC(=O)N[C@H]1[C@@]3(C)CCNC(=O)[C@@H](C)[C@@H]3CC[C@@]12C` here?
A: 104%

Q: `O=C(Nc1ncc(Cc2cccc(C(F)(F)F)c2)s1)C1COc2ccccc2O1` (stereo not drawn) was tested. Which growth did it give?
A: 86.7%

Q: Which growth does the source give for `CCN1C(=O)N(CC)C2Nn3c(s/c(=C\c4ccccc4F)c3=O)=NC21` (stereo not drawn) here?
A: 34.1%

Q: With `O=C1/C(=C/c2cccc(O)c2)COc2ccc(O)cc21` as the compound, how does the growth read?
A: 8.33% (active)

Q: How did the growth turn out when `O=C(NCc1ccco1)C1CN(c2ccc(Cl)cc2)N(c2ccc(Cl)cc2)C1=O` (stereo not drawn) was run?
A: 32.3%

Q: With `CC(=O)c1ccc(NC(=O)Nc2ccc(S(=O)(=O)Nc3ccc(Cl)nn3)cc2)cc1` as the compound, how does the growth read?
A: 116%

Q: With `O=C(/C=C/c1ccc(Cl)cc1)c1ccc(Nc2nc(NCCO)nc(N3CCOCC3)n2)cc1` as the compound, how does the growth read?
A: 82.8%

Q: With `CN(O)c1nc(N(C)O)nc(N2CCOCC2)n1` as the compound, how does the growth read?
A: 5.09% (active)

Q: For `C1CCN(c2nc(N3CCCCC3)nc(N3CCOCC3)n2)CC1`, which growth is on record?
A: 92.6%

Q: `Cn1nc(C(F)(F)F)c(-c2ccc(Cl)c(C(F)(F)F)c2)c1-c1ccc(OCc2ccc(Cl)cc2)cc1O` was tested. Which growth did it give?
A: 9.89% (active)

Q: For `CC/C=C\C[C@H](O)C/C=C1/C(=O)C=C[C@@H]1C/C=C\CCCC(=O)OCCS(=O)(=O)c1ccccc1`, which growth is on record?
A: 5.02% (active)

Q: For `O=C(/C=C/c1ccc(F)cc1)c1ccc(Nc2nc(NCCO)nc(Nc3ccc(Cl)cc3)n2)cc1`, which growth is on record?
A: 60.5%

Q: How did the growth turn out when `COc1cc(C2C3=C(COC3=O)N(CCO)c3cc4c(cc32)OCCO4)cc(OC)c1O` (stereo not drawn) was run?
A: 15.5%

Q: For `COc1cc2nc(NC3CCCC3)nc(NC3CCN(C(C)C)CC3)c2cc1OC`, which growth is on record?
A: 66.4%

Q: With `CCCCC1CCc2cccc3c(SCC(=O)N(C)c4ccc(Cl)cc4)cc[n+]1c23` (stereo not drawn) as the compound, how does the growth read?
A: 108%

Q: For `CC(=O)c1ccc(Nc2nc(NCCO)nc(Nc3ccc(Cl)cc3)n2)cc1`, which growth is on record?
A: 89.4%

Q: Which growth does the source give for `NC1C(N)C(N)C1N` (stereo not drawn) here?
A: 85.1%

Q: For `Cc1ccc2cccc(Oc3ccc(Nc4ncnc5onc(-c6ccccc6)c45)cc3)c2n1`, which growth is on record?
A: 80.7%

Q: For `COc1cc(C=C2C(=O)N(C)C(=O)N(C)C2=O)cc(CN2CCCCC2)c1O`, which growth is on record?
A: 109%

Q: For `COc1cc2nc(-c3cnc(N(C)C)nc3)nc(NC3CCN(Cc4ccccc4)CC3)c2cc1OC`, which growth is on record?
A: -31.3% (active)

Q: For `COc1ccc(CCN2C(=O)CCSC2=S)cc1OC`, which growth is on record?
A: 73.6%

Q: With `NCCCNc1nc2ccccc2c2c(=O)c3cc(F)ccc3sc12` as the compound, how does the growth read?
A: 0.338% (active)

System: MOLT-4 leukemia
Assay: as above
Conditions: 10 µM unless noted

Q: With `O=c1nc2sc3nc4ccccc4cc3cc-2s1` as the compound, how does the growth read?
A: 120%

Q: `O=c1c(-c2nc3ccccc3[nH]2)cc2ccccc2n1Cc1cn(Cc2ccc(N3CCOCC3)cc2)nn1` was tested. Which growth did it give?
A: 99%

Q: Which growth does the source give for `COC(=O)/C(CCC=C(C)C)=C1\[C@@H](OC(C)=O)C[C@@]2(C)[C@H]1CC(=O)[C@H]1[C@@]3(C)CC[C@H](NCc4ccccc4)[C@@H](C)[C@@H]3CC[C@@]12C` here?
A: 61.7%

Q: How did the growth turn out when `S=C1CCCC(=S)N1` was run?
A: 107%

Q: Which growth does the source give for `CCCCC1COc2cccc3c2N1C=C/C3=C\C(=O)N(C)c1ccccc1` (stereo not drawn) here?
A: 55.7%

Q: For `O=C(Nc1ccc(N2CCNCC2)cc1)c1[nH]ncc1Nc1cc(Oc2ccccc2)ncn1`, which growth is on record?
A: -16% (active)

Q: `COc1cc(C2CC(c3ccc(Nc4nc(NCCO)nc(N5CCOCC5)n4)cc3)=NN2c2cc(Cl)cc(Cl)c2)cc(OC)c1OC` (stereo not drawn) was tested. Which growth did it give?
A: 33.2%

Q: `Cc1ccc2sc3c(NCCCNCCO)nc4ccccc4c3c(=O)c2c1` was tested. Which growth did it give?
A: -39.3% (active)

Q: For `Nc1nc(N)c2c(n1)NC1(C=C(O)c3ccccc31)C1=C(N2)c2ccccc2C1=O` (stereo not drawn), which growth is on record?
A: 104%

Q: How did the growth turn out when `O=C(c1nc2ccccc2[nH]1)C1[C@@H](c2cccc(O)c2)C2CC3CCCCC3N2[C@@]12C(=O)Nc1cc(Cl)ccc12` (stereo partly drawn) was run?
A: 7.08% (active)

Q: With `Clc1ccc(COc2ccc(Nc3ncnc4onc(-c5ccccc5)c34)cc2)cc1` as the compound, how does the growth read?
A: 85.9%

Q: How did the growth turn out when `CC1(O)COCCCCOc2c(CN)cccc2NC(=O)c2nc(cnc2N)-c2ccc(cc2)S(=O)(=O)C(C)(C)C1` (stereo not drawn) was run?
A: -15.6% (active)

Q: For `O=c1c2cc(F)ccc2sc2c(NCCN3CCCC3)nc3ccccc3c12`, which growth is on record?
A: 5.14% (active)

Q: Which growth does the source give for `COc1ccc(-c2nocc2-c2cccs2)cc1` here?
A: 108%

Q: How did the growth turn out when `Cn1c2c(c(=O)[nH]c1=O)NC1=C(C(=O)c3ccccc31)C1(C=C(O)c3ccccc31)N2` (stereo not drawn) was run?
A: 121%

Q: With `Cc1c(-c2noc(-c3ccc([N+](=O)[O-])cc3)n2)no[n+]1[O-]` as the compound, how does the growth read?
A: 101%

Q: How did the growth turn out when `O=C(Nc1ccc(N2CCNCC2)cc1)c1[nH]ncc1Nc1ncnc2sc3c(c12)CCC3` was run?
A: -39.3% (active)

Q: `COC(=O)/C(CCC=C(C)C)=C1\[C@@H](OC(C)=O)C[C@@]2(C)[C@H]1CC(=O)N[C@H]1[C@@]3(C)CCNC(=O)[C@@H](C)[C@@H]3CC[C@@]12C` was tested. Which growth did it give?
A: 99.5%

Q: Which growth does the source give for `O=C(Nc1ncc(Cc2cccc(C(F)(F)F)c2)s1)C1COc2ccccc2O1` (stereo not drawn) here?
A: 80.2%

Q: How did the growth turn out when `CCN1C(=O)N(CC)C2Nn3c(s/c(=C\c4ccccc4F)c3=O)=NC21` (stereo not drawn) was run?
A: 44%

Q: For `O=C1/C(=C/c2cccc(O)c2)COc2ccc(O)cc21`, which growth is on record?
A: 33.3%

Q: With `O=C(NCc1ccco1)C1CN(c2ccc(Cl)cc2)N(c2ccc(Cl)cc2)C1=O` (stereo not drawn) as the compound, how does the growth read?
A: 28.3%

Q: Which growth does the source give for `CC(=O)c1ccc(NC(=O)Nc2ccc(S(=O)(=O)Nc3ccc(Cl)nn3)cc2)cc1` here?
A: 104%

Q: `O=C(/C=C/c1ccc(Cl)cc1)c1ccc(Nc2nc(NCCO)nc(N3CCOCC3)n2)cc1` was tested. Which growth did it give?
A: 71.3%

Q: For `CN(O)c1nc(N(C)O)nc(N2CCOCC2)n1`, which growth is on record?
A: 22.1%

Q: `C1CCN(c2nc(N3CCCCC3)nc(N3CCOCC3)n2)CC1` was tested. Which growth did it give?
A: 81.5%

Q: How did the growth turn out when `Cn1nc(C(F)(F)F)c(-c2ccc(Cl)c(C(F)(F)F)c2)c1-c1ccc(OCc2ccc(Cl)cc2)cc1O` was run?
A: 12.3%

Q: For `CC/C=C\C[C@H](O)C/C=C1/C(=O)C=C[C@@H]1C/C=C\CCCC(=O)OCCS(=O)(=O)c1ccccc1`, which growth is on record?
A: 8.02% (active)

Q: Which growth does the source give for `O=C(/C=C/c1ccc(F)cc1)c1ccc(Nc2nc(NCCO)nc(Nc3ccc(Cl)cc3)n2)cc1` here?
A: 57.9%

Q: How did the growth turn out when `COc1cc(C2C3=C(COC3=O)N(CCO)c3cc4c(cc32)OCCO4)cc(OC)c1O` (stereo not drawn) was run?
A: 29.7%

Q: For `COc1cc2nc(NC3CCCC3)nc(NC3CCN(C(C)C)CC3)c2cc1OC`, which growth is on record?
A: 54.1%

Q: Which growth does the source give for `CCCCC1CCc2cccc3c(SCC(=O)N(C)c4ccc(Cl)cc4)cc[n+]1c23` (stereo not drawn) here?
A: 98.7%

Q: With `CC(=O)c1ccc(Nc2nc(NCCO)nc(Nc3ccc(Cl)cc3)n2)cc1` as the compound, how does the growth read?
A: 83.9%

Q: With `NC1C(N)C(N)C1N` (stereo not drawn) as the compound, how does the growth read?
A: 83.7%

Q: Which growth does the source give for `Cc1ccc2cccc(Oc3ccc(Nc4ncnc5onc(-c6ccccc6)c45)cc3)c2n1` here?
A: 72.2%

Q: For `COc1cc(C=C2C(=O)N(C)C(=O)N(C)C2=O)cc(CN2CCCCC2)c1O`, which growth is on record?
A: 98.2%

Q: With `COc1cc2nc(-c3cnc(N(C)C)nc3)nc(NC3CCN(Cc4ccccc4)CC3)c2cc1OC` as the compound, how does the growth read?
A: -16.5% (active)

Q: With `COc1ccc(CCN2C(=O)CCSC2=S)cc1OC` as the compound, how does the growth read?
A: 100%

Q: With `NCCCNc1nc2ccccc2c2c(=O)c3cc(F)ccc3sc12` as the compound, how does the growth read?
A: -35% (active)
